Test results as given in PubChem BioAssay (Tox21).
Inconclusive results are not listed. Entries that show only a call come without a potency. Active and inactive are the calls of the source. Calls follow the shape of the dose curve; as a rule, active = well fitted curve in the direction sought with a large enough effect in the repeat runs; inconclusive = weak or mixed curves; inactive = no such curve, though single readings can be large; an effect the other way counts as inactive or inconclusive.

Target: Cytochrome P450 2C9 (Homo sapiens) (UniProt P11712)
Sequence (P11712 whole entry, looked up): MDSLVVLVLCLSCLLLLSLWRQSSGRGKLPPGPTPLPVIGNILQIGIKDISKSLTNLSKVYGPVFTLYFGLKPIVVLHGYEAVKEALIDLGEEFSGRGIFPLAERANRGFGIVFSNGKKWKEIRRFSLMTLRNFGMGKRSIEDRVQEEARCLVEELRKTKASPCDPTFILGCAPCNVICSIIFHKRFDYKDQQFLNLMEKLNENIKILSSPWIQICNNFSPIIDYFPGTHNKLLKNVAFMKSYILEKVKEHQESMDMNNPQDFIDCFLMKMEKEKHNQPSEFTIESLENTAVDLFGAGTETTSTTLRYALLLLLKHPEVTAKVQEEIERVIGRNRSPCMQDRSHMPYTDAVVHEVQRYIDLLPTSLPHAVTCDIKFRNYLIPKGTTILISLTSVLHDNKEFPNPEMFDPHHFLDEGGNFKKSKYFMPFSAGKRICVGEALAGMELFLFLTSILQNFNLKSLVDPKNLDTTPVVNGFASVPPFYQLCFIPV
Assay: Cytochrome P450 Family 2 Subfamily C Member 9 (CYP2C9) small molecule antagonists: luciferase reporter qHTS assay (AID 1671198)
Conditions: P450-Glo CYP2C9 enzyme assay, luciferin luminescence; series mostly up to 115 µM
Procedure, shortened: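 CYP2C9 activity was measured with a P450-Glo proluciferin substrate. Enzyme–substrate mix was held with compound for 10 min at room temperature, then NADPH regeneration solution was added for 1 h at 37C. Luciferin product was read as luminescence.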
Also: nearly all actives have a fitted effect of over 50% in size.

Compound | Potency
N#C[C@@H]1C[C@@H]2C[C@@H]2N1C(=O)[C@@H](N)C12CC3CC(CC(O)(C3)C1)C2 | inactive
CC1=CC(O)CC(C)(C)C1 (stereo unspecified) | inactive
CO[Si](C)(OC)OC | inactive

Target: Cytochrome P450 1A2 (Homo sapiens) (UniProt P05177)
Sequence (P05177 whole entry, looked up): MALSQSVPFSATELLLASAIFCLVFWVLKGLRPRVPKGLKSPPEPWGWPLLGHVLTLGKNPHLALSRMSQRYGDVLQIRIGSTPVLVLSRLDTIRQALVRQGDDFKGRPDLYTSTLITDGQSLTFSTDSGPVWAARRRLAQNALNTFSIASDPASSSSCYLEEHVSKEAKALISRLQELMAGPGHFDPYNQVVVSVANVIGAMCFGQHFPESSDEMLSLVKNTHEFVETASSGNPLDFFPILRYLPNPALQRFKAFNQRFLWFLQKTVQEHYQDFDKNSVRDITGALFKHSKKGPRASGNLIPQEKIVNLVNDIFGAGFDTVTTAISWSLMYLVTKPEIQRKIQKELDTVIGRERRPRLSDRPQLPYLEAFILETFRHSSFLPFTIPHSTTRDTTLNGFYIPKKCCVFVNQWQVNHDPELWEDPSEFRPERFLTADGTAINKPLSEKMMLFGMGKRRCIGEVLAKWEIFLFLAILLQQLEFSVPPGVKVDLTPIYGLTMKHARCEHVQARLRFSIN
Assay: Cytochrome P450 Family 1 Subfamily A Member 2 (CYP1A2) small molecule antagonists: luciferase reporter qHTS assay (AID 1671199); also: potency is read from the fitted curve at half-maximal effect
Conditions: P450-Glo CYP1A2 enzyme, luciferin luminescence, 1 h; series mostly up to 53 µM
Procedure, shortened: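 Inhibition of CYP1A2 conversion of proluciferin to luciferin, detected by luminescence. Reaction run 1 h at room temperature with NADPH regeneration after brief compound preincubation.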

Compound | Potency
O=C(N[C@@H](c1ccccc1)[C@@H]1CCCCN1)c1cccc(C(F)(F)F)c1Cl | inactive
CNC(=S)NC | 31.7 µM (active)
Nc1nccs1 | inactive
O=C(/C=C/c1ccccc1)OCCCc1ccccc1 | 12.6 µM (active)
CC(C)C(OC(=O)c1ccccc1)C(C)(C)COC(=O)c1ccccc1 (stereo unspecified) | 35.6 µM (active)
Cc1ccc(S)cc1 | 31.7 µM (active)
c1cc[c]([Bi]([c]2ccccc2)[c]2ccccc2)cc1 | inactive
O=C(C(=O)c1ccccc1)c1ccccc1 | 11.2 µM (active)
Cc1cc(S(=O)(=O)O)ccc1N=Nc1c(O)ccc2ccccc12 | 25.2 µM (active)
CCOC(=N)CC(=O)OCC | 39.9 µM (active)
CCCC1C(CC)=CC(CC)=CN1c1ccccc1 (stereo unspecified) | 11.2 µM (active)
CCCCCCCCCCCC[N+](C)(C)CCCS(=O)(=O)[O-] | inactive
CCCCN(CCCC)C(=S)SSC(=S)N(CCCC)CCCC | 35.2 µM (active)
NC(=O)N(O)[C@@H]1C=C[C@H](Oc2cccc(Oc3ccc(F)cc3)c2)C1 | 7.96 µM (active)
CCCCC/C(=C\c1ccccc1)CO | 3.94 µM (active)
COc1cc2c(N3CCN(C(=O)Nc4ccc(OC(C)C)cc4)CC3)ncnc2cc1OCCCN1CCCCC1 | inactive
OCC1CC=CCC1 (stereo unspecified) | inactive
CCCCC(CC)C(=O)OCCOCCOCCOCCOC(=O)C(CC)CCCC (stereo unspecified) | 31.7 µM (active)
CCCCCCCC/C=C\CCCCCCCC(=O)OC | 31.8 µM (active)
CCC(=O)OC/C=C/c1ccccc1 | 63.3 µM (active)
CO/N=C1\CN(c2nc3c(cc2F)c(=O)c(C(=O)O)cn3C2CC2)CC1CN (stereo unspecified) | inactive
Nc1ccc(C(=O)OCCCOC(=O)c2ccc(N)cc2)cc1 | 7.1 µM (active)
N#C[C@@H]1C[C@@H]2C[C@@H]2N1C(=O)[C@@H](N)C12CC3CC(CC(O)(C3)C1)C2 | inactive
CC1=CC(O)CC(C)(C)C1 (stereo unspecified) | inactive

Target: Voltage-gated inwardly rectifying potassium channel KCNH2 (Homo sapiens) (UniProt Q12809)
Sequence (Q12809 whole entry, looked up): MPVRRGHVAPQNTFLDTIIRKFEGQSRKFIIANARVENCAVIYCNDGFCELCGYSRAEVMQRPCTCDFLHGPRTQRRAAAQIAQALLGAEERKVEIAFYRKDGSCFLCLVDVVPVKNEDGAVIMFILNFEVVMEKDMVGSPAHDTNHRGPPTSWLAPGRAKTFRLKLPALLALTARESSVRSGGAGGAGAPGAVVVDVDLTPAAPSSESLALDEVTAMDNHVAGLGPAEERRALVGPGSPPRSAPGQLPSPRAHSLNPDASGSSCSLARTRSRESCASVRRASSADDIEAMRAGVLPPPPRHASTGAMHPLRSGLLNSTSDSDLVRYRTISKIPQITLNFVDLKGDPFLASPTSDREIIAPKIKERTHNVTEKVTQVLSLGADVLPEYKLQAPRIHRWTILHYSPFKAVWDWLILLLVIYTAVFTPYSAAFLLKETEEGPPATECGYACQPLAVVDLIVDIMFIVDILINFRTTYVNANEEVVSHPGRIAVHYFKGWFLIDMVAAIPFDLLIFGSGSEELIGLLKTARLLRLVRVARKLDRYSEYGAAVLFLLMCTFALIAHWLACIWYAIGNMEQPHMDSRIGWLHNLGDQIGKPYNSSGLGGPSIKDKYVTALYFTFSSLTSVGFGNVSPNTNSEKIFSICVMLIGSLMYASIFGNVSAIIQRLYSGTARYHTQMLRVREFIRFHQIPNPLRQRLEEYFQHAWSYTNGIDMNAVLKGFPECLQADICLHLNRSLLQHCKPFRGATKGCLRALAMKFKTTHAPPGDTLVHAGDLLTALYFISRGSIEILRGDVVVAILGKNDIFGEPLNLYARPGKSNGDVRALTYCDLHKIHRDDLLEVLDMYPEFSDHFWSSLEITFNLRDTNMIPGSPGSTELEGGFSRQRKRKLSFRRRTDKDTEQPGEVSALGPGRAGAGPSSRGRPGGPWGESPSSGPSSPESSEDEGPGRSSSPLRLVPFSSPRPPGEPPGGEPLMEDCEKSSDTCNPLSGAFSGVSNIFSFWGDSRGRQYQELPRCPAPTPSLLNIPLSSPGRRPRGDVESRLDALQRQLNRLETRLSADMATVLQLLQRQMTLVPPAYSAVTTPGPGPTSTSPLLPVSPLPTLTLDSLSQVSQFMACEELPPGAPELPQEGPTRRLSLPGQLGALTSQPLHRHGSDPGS
Assay: Human Ether-a-go-go-Related Gene (hERG) channel small molecule antagonists: fluorescence cell-based qHTS assay (AID 1671200); also: potency is read from the fitted curve at half-maximal effect
Conditions: hERG-U2OS cells, FluxOR thallium flux fluorescence; series mostly up to 76.8 µM
Procedure, shortened: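 U2OS cells expressing the channel were plated at 1000 cells/well, incubated overnight at 37 C, then loaded with FluxOR II thallium-sensitive dye for 1 h at room temperature in the dark, with a further 10 min at room temperature before stimulation.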

Compound | Potency
CCCCCCOC(=O)CCCCCCCC(=O)OCCCCCC | inactive
Brc1cc(-c2ccc(Br)c(Br)c2Br)cc(Br)c1Br | inactive
Cc1cc(OI)c(C(C)C)cc1-c1cc(C(C)C)c(OI)cc1C | inactive
CNC(=S)NC | inactive
Nc1nccs1 | inactive
Cc1ccnc2ccccc12 | inactive
CCOC(=O)[C@@H](C)Oc1ccc(Oc2nc3ccc(Cl)cc3o2)cc1 | 19.5 µM (active)
OC/C(Br)=C(\Br)CO | inactive
O=C(O)c1ccccc1NCCc1ccccc1 | inactive
CC(C)=CC=O | inactive
Cc1ccc(S)cc1 | inactive
O=C(C(=O)c1ccccc1)c1ccccc1 | inactive
Cc1cc(S(=O)(=O)O)ccc1N=Nc1c(O)ccc2ccccc12 | inactive
CCOC(=N)CC(=O)OCC | inactive
Cc1cc(O)c2c(O)c3c(O)cccc3cc2c1 | inactive
CCCCCCCCCCCC[N+](C)(C)CCCS(=O)(=O)[O-] | inactive
C=CC(=C)CCCC(C)(C)OC(C)=O | inactive
CCCCCCCCCOC(C)=O | inactive
COc1ccc(CCC(=O)c2c(O)cc(O[C@@H]3O[C@H](CO)[C@@H](O)[C@H](O)[C@H]3O[C@@H]3O[C@@H](C)[C@H](O)[C@@H](O)[C@H]3O)cc2O)cc1O | inactive
CC1=CC(=O)CC(C)(C)C1(O)/C=C/C(C)=C\C(=O)O (stereo unspecified) | inactive
OCC1CC=CCC1 (stereo unspecified) | inactive
CCCCCCCC/C=C\CCCCCCCC(=O)OC | inactive
CCC(=O)OC/C=C/c1ccccc1 | inactive
Cc1nc2ccccc2s1 | inactive
CC1(C)C(=O)N(Br)C(=O)N1Cl | inactive
CC1=CC(O)CC(C)(C)C1 (stereo unspecified) | inactive
CO[Si](C)(OC)OC | inactive

Target: Cytochrome P450 3A4 (Homo sapiens) (UniProt P08684)
Sequence (P08684 whole entry, looked up): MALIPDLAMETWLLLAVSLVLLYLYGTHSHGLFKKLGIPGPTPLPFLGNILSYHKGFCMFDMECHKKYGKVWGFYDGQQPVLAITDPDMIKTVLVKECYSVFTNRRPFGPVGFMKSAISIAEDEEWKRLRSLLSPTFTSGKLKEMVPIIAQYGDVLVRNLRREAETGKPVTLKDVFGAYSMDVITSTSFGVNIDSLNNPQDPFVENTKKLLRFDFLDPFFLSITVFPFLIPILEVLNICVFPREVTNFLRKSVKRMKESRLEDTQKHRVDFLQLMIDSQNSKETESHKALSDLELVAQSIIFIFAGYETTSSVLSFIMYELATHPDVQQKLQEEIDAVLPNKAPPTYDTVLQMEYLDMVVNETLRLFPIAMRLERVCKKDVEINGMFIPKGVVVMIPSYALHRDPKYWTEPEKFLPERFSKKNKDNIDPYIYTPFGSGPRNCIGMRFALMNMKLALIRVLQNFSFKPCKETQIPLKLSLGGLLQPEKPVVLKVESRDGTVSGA
Assay: Cytochrome P450 Family 3 Subfamily A Member 4 (CYP3A4) small molecule antagonists: luciferase reporter qHTS assay (AID 1671201); also: potency is read from the fitted curve at half-maximal effect
Conditions: P450-Glo CYP3A4 enzyme, luciferin luminescence, 1 h; series mostly up to 115 µM
Procedure, shortened: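 P450-Glo CYP3A4 system with proluciferin substrate; compounds preincubated 10 min RT with enzyme-substrate mix, then NADPH regeneration added for 1 h RT. Detection reagent 20 min, luminescence read as relative luminescence units.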

Compound | Potency
CCCCCCOC(=O)CCCCCCCC(=O)OCCCCCC | inactive
Brc1cc(-c2ccc(Br)c(Br)c2Br)cc(Br)c1Br | inactive
Cc1cc(OI)c(C(C)C)cc1-c1cc(C(C)C)c(OI)cc1C | inactive
O=C(N[C@@H](c1ccccc1)[C@@H]1CCCCN1)c1cccc(C(F)(F)F)c1Cl | 1.59 µM (active)
CNC(=S)NC | inactive
Nc1nccs1 | inactive
O=C(/C=C/c1ccccc1)OCCCc1ccccc1 | inactive
Cc1ccnc2ccccc12 | inactive
CC(C)C(OC(=O)c1ccccc1)C(C)(C)COC(=O)c1ccccc1 (stereo unspecified) | inactive
CCOC(=O)[C@@H](C)Oc1ccc(Oc2nc3ccc(Cl)cc3o2)cc1 | inactive
OC/C(Br)=C(\Br)CO | inactive
O=C(O)c1ccccc1NCCc1ccccc1 | inactive
CC(C)=CC=O | inactive
Cc1ccc(S)cc1 | inactive
c1cc[c]([Bi]([c]2ccccc2)[c]2ccccc2)cc1 | 2.24 µM (active)
O=C(C(=O)c1ccccc1)c1ccccc1 | inactive
Cc1cc(S(=O)(=O)O)ccc1N=Nc1c(O)ccc2ccccc12 | 39.9 µM (active)
CCOC(=N)CC(=O)OCC | inactive
CCCC1C(CC)=CC(CC)=CN1c1ccccc1 (stereo unspecified) | 31.7 µM (active)

Compound | Potency
CCCCCCCCCCCC[N+](C)(C)CCCS(=O)(=O)[O-] | inactive
C=CC(=C)CCCC(C)(C)OC(C)=O | inactive
CCCCCCCCCOC(C)=O | inactive
CCCCN(CCCC)C(=S)SSC(=S)N(CCCC)CCCC | 5.58 µM (active)
NC(=O)N(O)[C@@H]1C=C[C@H](Oc2cccc(Oc3ccc(F)cc3)c2)C1 | 0.894 µM (active)
CC1=CC(=O)CC(C)(C)C1(O)/C=C/C(C)=C\C(=O)O (stereo unspecified) | inactive
CCCCC/C(=C\c1ccccc1)CO | inactive
COc1cc2c(N3CCN(C(=O)Nc4ccc(OC(C)C)cc4)CC3)ncnc2cc1OCCCN1CCCCC1 | inactive
OCC1CC=CCC1 (stereo unspecified) | inactive
CCCCC(CC)C(=O)OCCOCCOCCOCCOC(=O)C(CC)CCCC (stereo unspecified) | 12.6 µM (active)
CCCCCCCC/C=C\CCCCCCCC(=O)OC | inactive
CCC(=O)OC/C=C/c1ccccc1 | inactive
CO/N=C1\CN(c2nc3c(cc2F)c(=O)c(C(=O)O)cn3C2CC2)CC1CN (stereo unspecified) | inactive
Cc1nc2ccccc2s1 | inactive
Nc1ccc(C(=O)OCCCOC(=O)c2ccc(N)cc2)cc1 | 2.24 µM (active)
N#C[C@@H]1C[C@@H]2C[C@@H]2N1C(=O)[C@@H](N)C12CC3CC(CC(O)(C3)C1)C2 | inactive
CC1=CC(O)CC(C)(C)C1 (stereo unspecified) | inactive
CO[Si](C)(OC)OC | 4.91 µM (active)
